Our source for the AC50 and activity, negative = inhibition values is PubChem BioAssay AID1851 (National Center for Advancing Translational Sciences (NCATS), 2009).

Values joined by “and” are separate entries in the source; they are usually repeats but may differ in a detail not shown here. Equal values may be shown once. In all, about 16,000 compounds went through this assay and about 2,600 (16%) were called active. Inconclusive results (about 20%) are left out. Calls come from the whole dose curve; as a rule, active = well fitted curve in the direction sought with a large enough effect; inconclusive = small, poorly fitted or top-dose-only effect, or effect the other way; inactive = no such curve, though single readings can be large or run the other way. These entries were drawn from the full list. More than one record can exist for a structure, and the calls need not agree.
% is set by controls: 0 for no effect and ±100 for the full control effect.

The target in this assay is Cytochrome P450 2D6 (Homo sapiens) (UniProt P10635). Kind of assay: Cytochrome panel assay with activity outcomes. Conditions: recombinant CYP, pro-luciferin dealkylation, luminescence, p450-cyp2d6; series mostly up to 57.1 µM.
Sequence of Cytochrome P450 2D6 (Homo sapiens) (P10635 whole entry, looked up): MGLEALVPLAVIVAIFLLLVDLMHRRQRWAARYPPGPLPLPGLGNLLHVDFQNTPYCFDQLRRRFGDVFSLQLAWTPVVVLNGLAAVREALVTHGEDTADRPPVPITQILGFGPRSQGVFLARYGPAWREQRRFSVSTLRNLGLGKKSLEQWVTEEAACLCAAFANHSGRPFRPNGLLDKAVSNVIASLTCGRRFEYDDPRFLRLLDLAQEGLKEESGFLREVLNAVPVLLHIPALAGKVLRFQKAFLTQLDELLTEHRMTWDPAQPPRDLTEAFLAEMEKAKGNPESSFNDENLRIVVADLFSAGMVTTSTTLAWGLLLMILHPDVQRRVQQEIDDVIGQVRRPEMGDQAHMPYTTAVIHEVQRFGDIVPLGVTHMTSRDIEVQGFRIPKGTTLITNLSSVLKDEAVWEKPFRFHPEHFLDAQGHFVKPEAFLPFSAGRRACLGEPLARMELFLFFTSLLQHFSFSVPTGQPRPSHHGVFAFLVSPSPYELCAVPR
With `CN1CCN(C(=O)c2ccc(COc3ccc(C(C)(C)C)cc3)o2)CC1`, the AC50 was 4.47 µM (active).
In the case of `COc1ccc2c(c1)CCC1C2CC[C@]2(C)[C@H](NCCCCCCN3C(=O)C=CC3=O)CC[C@@H]12` (stereo partly drawn), the AC50 result was “inactive”.
In the case of `C[C@@]12CC(=O)[C@@H]3[C@@H](CCC4=CC(=O)CC[C@]43C)[C@@H]1CC=C2CC(=O)O`, the activity, negative = inhibition was 17.8% [at 11.4 µM] (inactive).
With `CC(C)(C)C(=O)NC(=C(Cl)Cl)P(=O)(O)O`, the AC50 result was “inactive”.
Regarding `CN1/C(=C\C=[N+](C)c2ccccc2)C(C)(C)c2ccccc21`, the AC50 is 0.316 µM (active).
On the same count and under the same terms, under `Cc1occc1C(=O)NNC(=O)Cc1ccccc1` stands “inactive”; under `CCc1ccccc1NC(=O)c1ccc(F)c(S(=O)(=O)N2CCC(C(N)=O)CC2)c1`, “inactive”; under `Cn1cnc2c(NCc3ccccc3)nc(NCCO)nc21`, 1.26 µM (active).
As for `O=C(Nn1cnc2ccccc2c1=O)c1ccc(F)cc1Cl`, the AC50 was 28.2 µM (active).
`CCOc1ccccc1NC(=O)C(=O)NCC1CCCN1CC` (stereo not drawn): the AC50 result is “inactive”.
Still for that read-out and setting: to `CC1(C)OC(=O)N(Cc2ccco2)C1(C)O` (stereo not drawn) belongs “inactive”; to `CCOC(=O)C1=C(C)NC(=S)NC1c1cccc(O)c1` (stereo not drawn), “inactive”; to `Cc1ccc(NC(=O)NNS(=O)(=O)c2ccc(Br)cc2)cc1`, “inactive”.
For `CCC/C=C(\CCC)C(NS(=O)(=O)c1cccs1)c1ccc(C(=O)OC)cc1` (stereo not drawn), the concentration at half-maximal activity (AC50) was 6.31 µM (active).
Regarding `Clc1cc2c(c(CSC3=NCN(CC4CC4)CN3)c1)OCOC2`, the AC50 is 0.2 µM (active).
Still for that read-out and setting: to `Cc1oc(=O)c(NC(=O)c2ccccc2)cc1C(=O)c1ccccc1` belongs “inactive”; to `Clc1cccc(Cl)c1CSc1nnc(/C=C/c2ccccc2)o1`, 28.2 µM (active).
`CCN(c1ccccc1)S(=O)(=O)c1ccc(NC(=S)NC(=O)c2cccs2)cc1`: the AC50 result was “inactive”.
In the case of `CC(C)COC[C@H](CN(Cc1ccccc1)c1ccccc1)N1CCCC1`, the AC50 result was “inactive and 15.8 nM (active)”.
The same measure, in the same setting: to `CCOC(=O)C1CCCN(c2ncnc3c2cnn3-c2ccc(Cl)cc2)C1` (stereo not drawn) belongs “inactive”; to `O=C(COc1ccc2ccccc2c1Br)NNC(=O)Nc1ccccc1`, “inactive”; to `CN1C(=O)CC[C@@H]1c1cccnc1`, “inactive”.
The same measure, in the same setting: to `Cc1nc(SCC(=O)c2cc3ccccc3oc2=O)c(C#N)c(C)c1C(=O)Nc1ccccc1` belongs “inactive”; to `CC[C@H](C)N(C)C(=O)c1cc2ccccc2c(-c2ccccc2Cl)n1`, “inactive”.
Take `Cn1c(SC2CCCCC2=O)nnc1-c1ccncc1` (stereo not drawn): the AC50 entry is “inactive”.
On to `Cc1ccc(S(=O)(=O)N=Nc2c(O)[nH]c3cc(O)c(C(=O)O)cc23)cc1`, for which the activity, negative = inhibition is 6.63% [at 11.4 µM] (inactive).
As to `O=c1c(O)c(-c2ccc(O)cc2)oc2cc(O)cc(O)c12`, the half-maximal activity concentration (AC50) was 10 µM (active).
As to `Cc1[nH]n(C(C)(C)C)c(=O)c1Sc1ccc(Cl)cc1`, the AC50 result is “inactive”.
As for `Cc1ccc(N=C/C(C(=O)C(F)(F)F)=C(\O)c2cccs2)cc1`, the AC50 result is “inactive”.
On the same count and under the same terms, under `CCN(CC)CCC[C@H](C)Nc1c2ccc(Cl)cc2nc2ccc(OC)cc12` stands 200 nM (active) and 126 nM (active).
On to `CCCN1C(=O)C2(/C(=C(\O)c3ccc4c(c3)OCCO4)C(=O)C(=O)N2CCCOC)c2ccccc21` (stereo not drawn), for which the AC50 entry is “inactive”.
Consider `COc1ccc2cc3[n+](cc2c1OC)CCc1cc2c(cc1-3)OCO2`, for which the half-maximal activity concentration (AC50) was 2.51 µM (active).
For `COc1ccccc1-c1nc(NC2CC2)c2ccccc2n1`, the AC50 was 20 µM (active).
Still for that read-out and setting: to `CC(C)OC(=O)c1cccc(C(=O)Oc2ccc(Br)cc2)n1` belongs “inactive”; to `COc1ccc(/C=C2\CCCC3C2=NN(C(=O)c2ccco2)C3c2ccc(OC)c(OC)c2)cc1OC` (stereo not drawn), “inactive”.
Regarding `COc1cccc(C2C(C(=O)c3cc4ccccc4o3)=C(O)C(=O)N2c2cc(C)on2)c1OC` (stereo not drawn), the AC50 result was “inactive”.
With `COc1cc(OC)c2c(c1Cl)O[C@@]1(C2=O)[C@H](C)CC(=O)C[C@@H]1OC`, the AC50 result was “inactive”.
Take `C=CCN=C1CC(C)(C)CC(=O)/C1=C(/O)CCC(=O)OC`: the AC50 result is “inactive”.
Same read-out and setting: under `COc1cc(-c2ccc(N=Nc3ccc4c(S(=O)(=O)O)cc(S(=O)(=O)O)c(N)c4c3O)c(OC)c2)ccc1N=Nc1ccc2c(S(=O)(=O)O)cc(S(=O)(=O)O)c(N)c2c1O` stands “inactive”; under `CCOC(=O)c1ccc(N2C(=O)CC(Nc3ccc(CCO)cc3)C2=O)cc1` (stereo not drawn), “inactive”.
Regarding `O=C1/C(=C\c2ccc(Br)o2)SC(=Nc2ccccc2)N1c1ccccc1`, the AC50 result was “inactive”.
Same read-out and setting: under `COc1ccc(C(=O)N2CCC3(CCCN(Cc4ccccc4)C3)CC2)cc1` stands 7.94 µM (active); under `CC(C)n1c(=O)c2c(O)cc(=O)oc2c2ccccc21`, “inactive”.
`C[C@@H](C(=O)Nc1ccc2ccccc2c1)[C@H]1C[C@]1(C)[C@H](NP(=O)(c1ccccc1)c1ccccc1)c1ccccc1`: the AC50 was 0.794 µM (active).
For the compound `COC(=O)C/C=C\[C@@H](C)[C@@H](/C=N\O[C@@H](C)c1cn([C@H](CO)Cc2ccccc2)nn1)OC`, the activity, negative = inhibition is 15.1% [at 11.4 µM] (inactive) and 6.44% [at 11.4 µM] (inactive).
For `CCOc1cc(/C=N/NC(=O)CN2CCCCC2)ccc1OCc1ccccc1`, the AC50 entry is “inactive”.
For `Cc1noc(C)c1-c1cc(Nc2ccc(F)cc2)ncn1`, the AC50 entry was “inactive”.
The same measure, in the same setting: to `NC(N)=NC(=O)Cc1c(Cl)cccc1Cl` belongs “inactive and 126 nM (active)”.
For the compound `Cc1ccc(-n2nc3c(c2NC(=O)c2cccs2)CSC3)cc1`, the AC50 result was “inactive”.
On the same count and under the same terms, to `C=C[C@@]1(C)CC(=O)[C@@]2(O)[C@@]3(C)[C@@H](O)CCC(C)(C)[C@@H]3[C@H](OC(=O)CCN(C)C)[C@H](OC(C)=O)[C@@]2(C)O1` belongs “inactive”; to `CN(C)c1ccc(-c2nc(NCCc3cnc[nH]3)c3ccccc3n2)cc1`, 7.94 µM (active).
Take `Cn1ncc2c(Nc3cccc(C(=O)O)c3)ncnc21`: the AC50 result is “inactive”.
For `Cn1c(=S)c2[nH]c(SCCN3C(=O)c4ccccc4C3=O)nc2n(C)c1=O`, the activity, negative = inhibition is 2.46% [at 11.4 µM] (inactive).
`Cc1c(NC(=O)Nc2c(Cl)cccc2Cl)c(=O)n(-c2ccccc2)n1C`: the activity, negative = inhibition was -4.06% [at 11.4 µM] (inactive).
As for `CCCNS(=O)(=O)c1ccc(OCC(=O)OC)cc1`, the AC50 entry was “inactive”.
On the same count and under the same terms, to `Clc1ccc(Cn2c(CN3CCCC3)nc3ccccc32)cc1` belongs 1.26 µM (active) and 794 nM (active).
For `COc1ccc(/C=C/C(=O)Nc2ccccc2C(=O)N2CCCC2)cc1`, the AC50 entry is “inactive”.
Same read-out and setting: to `O=C(NNC(=O)c1ccccc1)C(=O)N1CCCCC1` belongs “inactive”.
The same measure, in the same setting: to `CC(C)(C)c1ccc(-c2c(C#N)c(N)nc3c2CCCC3)s1` belongs “inactive”.
For `Cn1c(=O)c2[nH]c(-c3ccccc3)nc2n(C)c1=O`, the AC50 entry was “inactive”.
With `CO[C@H]1COC(=O)C/C=C\[C@@H](C)COC(=O)[C@@H](C)NC(=O)C/C=C\[C@@H]1C`, the activity, negative = inhibition was 1.11% [at 11.4 µM] (inactive).
As to `CCOC(=O)C1CCCN(S(=O)(=O)c2ccccc2)C1` (stereo not drawn), the AC50 result is “inactive”.
For `Cc1ccc2c(c1)/C(=N/OC(=O)c1ccc(F)cc1)CCS2`, the AC50 entry was “inactive”.
Take `CCN(CC)S(=O)(=O)c1ccc(C(=O)NC2=C(C(=O)OC)SCC2)cc1`: the AC50 entry is “inactive”.
As for `CN1CCC[C@@H](CC2c3ccccc3Sc3ccccc32)C1`, the half-maximal activity concentration (AC50) was 0.316 µM (active).
On the same count and under the same terms, under `N=c1nc(N2CCCCC2)cc(N)n1O` stands “inactive”.
On the same count and under the same terms, under `CCn1cc(C(=O)NCC(=O)OC)c2cc(OC)c(OC)cc2c1=O` stands “inactive”.
Still for that read-out and setting: under `S=c1[nH]nc(CCc2ccccc2)n1Cc1ccccc1` stands “inactive”.
Take `CCCCN1CCC(n2c(=O)[nH]c3ccccc32)CC1`: the AC50 was 3.16 µM (active).
Turning to `O=C(O)C(Cc1cccs1)C(=O)O`, the activity, negative = inhibition was 21.5% [at 11.4 µM] (inactive).
Regarding `CC(C)CCOc1ccc(NC(=O)C2OC3OC(C)(C)OC3C3OC(C)(C)OC23)cc1` (stereo not drawn), the AC50 result was “inactive”.
As for `CCn1c(CC(=O)Nc2ccc(C)cc2)nnc1SCC(=O)NCCc1ccccc1`, the AC50 entry was “inactive”.
On the same count and under the same terms, under `Cn1c(=O)c(-c2ccc(Cl)cc2)nc2cnc(Nc3ccccc3)nc21` stands “inactive”; under `CNc1cnn(-c2ccccc2)c(=O)c1Cl`, “inactive”.
On to `NC(N)=Nc1nc2ccc([N+](=O)[O-])cc2[nH]1`, for which the activity, negative = inhibition is 2.98% [at 11.4 µM] (inactive).
For `COc1ncc2nc(-c3ccccc3)c(=O)n(-c3ccccc3)c2n1`, the AC50 entry is “inactive”.
The same measure, in the same setting: under `COc1ccc(NC(=O)c2cc3n(n2)C(C(F)(F)F)CC(c2ccc4c(c2)OCO4)N3)cc1OC` (stereo not drawn) stands “inactive”.
On the same count and under the same terms, under `COc1cccc(C(=O)N2N=C(c3cccc(OC)c3)CC2(O)C(F)(F)F)c1` (stereo not drawn) stands “inactive”.
With `CC(C)(CO)[C@H](O)C(=O)NCCCO`, the AC50 entry was “inactive”.
As for `CCOC(=O)CCN1C(=O)[C@H]2[C@H]3[C@H](O)[C@H](O)C/C(=N/OC[C@@H](O)COCc4ccco4)[C@@H]3CC[C@@H]2C1=O`, the activity, negative = inhibition is 7.94% [at 11.4 µM] (inactive).
Still for that read-out and setting: under `Cc1ccc(S(=O)(=O)N[C@H]2COC(=O)C/C=C\[C@@H](C)[C@H](NS(=O)(=O)c3ccc(C)cc3)COC(=O)C/C=C\[C@H]2C)cc1` stands 4.7% [at 11.4 µM] (inactive).
For `Nc1[nH]c(=S)[nH]c(=O)c1N=Nc1c(Br)cc(S(N)(=O)=O)cc1Br`, the activity, negative = inhibition was 7.23% [at 11.4 µM] (inactive).
Same read-out and setting: to `CC(=O)OC[C@@H]1O[C@H](C/C=N\OC[C@@H](O)COCc2ccco2)C=C[C@@H]1OC(C)=O` belongs -5.26% [at 11.4 µM] (inactive).
As to `Cc1ccc(C(=O)Oc2cc(C)n(C)c(=O)c2)cc1`, the AC50 result is “inactive”.
Same read-out and setting: to `COC(=O)C1CCC(C)(C(=O)Nc2ccccc2)C1(C)C` (stereo not drawn) belongs “inactive”; to `CN[C@]1(C)[C@H]2CC[C@@H](C2)C1(C)C`, “inactive”; to `O=C(Nc1ccccc1)N1CC[C@@]2(CCCN(C(=O)c3cnccn3)C2)C1`, “inactive”.
The same measure, in the same setting: under `Cn1c(=O)c(-c2ccc(Cl)cc2)nc2cnc(OCc3ccccc3)nc21` stands “inactive”; under `CO[C@]1(C2=NCCN2)COc2ccccc2O1`, “inactive and 794 nM (active)”; under `N#Cc1ccccc1-c1ccc2ncnc(N3CCNCC3)c2c1`, “inactive”.
On to `CCOC(=O)c1sc(NC(=O)CSc2nc(C)cc(C)c2C#N)c(C#N)c1C`, for which the AC50 result is “inactive”.
With `CN1CCN(c2cc(-c3ccc(N(C)C)cc3)ncn2)CC1`, the AC50 entry is “inactive”.
Take `O=C(Nc1nnc(SCc2c(Cl)cccc2Cl)s1)C1CCCO1` (stereo not drawn): the AC50 result is “inactive”.
